Experimental data as given in PubChem BioAssay.
Active and inactive are the calls of the source.

Legend:
[1] = system: PRMT1 (protein arginine N-methyltransferase 1); test: small molecules binding arginine methyltransferase PRMT1 – biochemical, small-molecule microarray, 635 nm fluorescence, primary screen (AID 1088); conditions: higher = more signal;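 also: binding of Prmt1 protein to compounds spotted on small-molecule microarray slides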
[2] = growth effects on S. cerevisiae YJM789 – YJM789 clinical isolate, OD600, 24 h, basal, primary screen (AID 1089); conditions: higher = more signal, called active from +8 up or from −8 down;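 also: growth of clinical yeast isolate S. cerevisiae YJM 789 seeded 1000 cells per well; test concentration not given here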
[3] = S. pombe growth modifiers, basal conditions – strain 972, OD600, 24 h, no modulator, primary screen (AID 1090);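 also: basal condition with compound alone and no growth modifier present; test concentration not given here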; conditions: S. pombe 972 growth, higher = more signal, called active from +8 up or from −8 down
[4] = budding yeast growth modifiers under rapamycin – strain BY4716, OD600, 96 h, primary screen (AID 1091); also: test concentration not given here; conditions: S. cerevisiae BY4716 + rapamycin, higher = more signal, called active from +8 up or from −8 down
[5] = target: Torsin-1A-interacting protein 2 (Homo sapiens) (UniProt Q8NFQ8); test: small molecules binding lysate-expressed LULL1 – cell lysate, human LULL1 lysate, 635/667 nm fluorescence, primary screen (AID 1092); conditions: small-molecule microarray, hLULL1 lysate binding, 635 nm fluorescence; higher = more signal;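 also: probe is lysate of COS7 cells overexpressing human LULL1; score merges per-feature 667 nm fluorescence with signal-to-noise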
Sequence of Torsin-1A-interacting protein 2 (Homo sapiens) (Q8NFQ8 whole entry, looked up): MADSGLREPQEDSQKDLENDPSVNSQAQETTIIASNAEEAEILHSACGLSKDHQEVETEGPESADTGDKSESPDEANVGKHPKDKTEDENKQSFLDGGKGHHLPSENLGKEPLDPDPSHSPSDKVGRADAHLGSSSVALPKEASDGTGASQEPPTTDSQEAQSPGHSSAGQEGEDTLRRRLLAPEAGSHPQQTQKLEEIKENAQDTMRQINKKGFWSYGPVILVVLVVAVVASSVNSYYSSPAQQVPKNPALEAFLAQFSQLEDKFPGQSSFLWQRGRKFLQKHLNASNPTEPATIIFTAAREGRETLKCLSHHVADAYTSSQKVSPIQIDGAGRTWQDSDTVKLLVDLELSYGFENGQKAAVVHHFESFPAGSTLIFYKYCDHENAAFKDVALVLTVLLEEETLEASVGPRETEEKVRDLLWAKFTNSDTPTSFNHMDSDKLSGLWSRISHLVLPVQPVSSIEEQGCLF

[6] = optical density change of DRC41 E. coli – strain DRC41, OD650, 24 h, E. coli filamentation project, primary screen (AID 1093);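 also: MC1000 strain lacking acrAB efflux and sulA so SOS filamentation is blocked; test concentration not given here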; conditions: E. coli DRC41 growth, higher = more signal, called active from +8 up or from −8 down
[7] = probe aLefty2 binding to arrayed compounds – biochemical, biotinylated probe, 635/667 nm fluorescence, primary screen (AID 1094); conditions: small-molecule microarray, higher = more signal;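 also: score merges spot fluorescence near 667 nm with spot signal-to-noise ratio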
[8] = system: Noggin (protein binding on small-molecule microarray); test: small molecules binding Noggin protein – biochemical, 635/667 nm fluorescence, primary screen (AID 1095); conditions: 635 nm fluorescence, higher = more signal;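 also: score merges 667 nm feature fluorescence with signal to noise over triplicate slides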
[9] = target: Neurogenic locus notch homolog protein 3 (Homo sapiens) (UniProt Q9UM47); test: small molecules binding NOTCH3 protein – biochemical, 635/667 nm fluorescence, primary screen (AID 1096); conditions: small-molecule microarray, 635 nm fluorescence, higher = more signal
Sequence of Neurogenic locus notch homolog protein 3 (Homo sapiens) (Q9UM47 whole entry, looked up): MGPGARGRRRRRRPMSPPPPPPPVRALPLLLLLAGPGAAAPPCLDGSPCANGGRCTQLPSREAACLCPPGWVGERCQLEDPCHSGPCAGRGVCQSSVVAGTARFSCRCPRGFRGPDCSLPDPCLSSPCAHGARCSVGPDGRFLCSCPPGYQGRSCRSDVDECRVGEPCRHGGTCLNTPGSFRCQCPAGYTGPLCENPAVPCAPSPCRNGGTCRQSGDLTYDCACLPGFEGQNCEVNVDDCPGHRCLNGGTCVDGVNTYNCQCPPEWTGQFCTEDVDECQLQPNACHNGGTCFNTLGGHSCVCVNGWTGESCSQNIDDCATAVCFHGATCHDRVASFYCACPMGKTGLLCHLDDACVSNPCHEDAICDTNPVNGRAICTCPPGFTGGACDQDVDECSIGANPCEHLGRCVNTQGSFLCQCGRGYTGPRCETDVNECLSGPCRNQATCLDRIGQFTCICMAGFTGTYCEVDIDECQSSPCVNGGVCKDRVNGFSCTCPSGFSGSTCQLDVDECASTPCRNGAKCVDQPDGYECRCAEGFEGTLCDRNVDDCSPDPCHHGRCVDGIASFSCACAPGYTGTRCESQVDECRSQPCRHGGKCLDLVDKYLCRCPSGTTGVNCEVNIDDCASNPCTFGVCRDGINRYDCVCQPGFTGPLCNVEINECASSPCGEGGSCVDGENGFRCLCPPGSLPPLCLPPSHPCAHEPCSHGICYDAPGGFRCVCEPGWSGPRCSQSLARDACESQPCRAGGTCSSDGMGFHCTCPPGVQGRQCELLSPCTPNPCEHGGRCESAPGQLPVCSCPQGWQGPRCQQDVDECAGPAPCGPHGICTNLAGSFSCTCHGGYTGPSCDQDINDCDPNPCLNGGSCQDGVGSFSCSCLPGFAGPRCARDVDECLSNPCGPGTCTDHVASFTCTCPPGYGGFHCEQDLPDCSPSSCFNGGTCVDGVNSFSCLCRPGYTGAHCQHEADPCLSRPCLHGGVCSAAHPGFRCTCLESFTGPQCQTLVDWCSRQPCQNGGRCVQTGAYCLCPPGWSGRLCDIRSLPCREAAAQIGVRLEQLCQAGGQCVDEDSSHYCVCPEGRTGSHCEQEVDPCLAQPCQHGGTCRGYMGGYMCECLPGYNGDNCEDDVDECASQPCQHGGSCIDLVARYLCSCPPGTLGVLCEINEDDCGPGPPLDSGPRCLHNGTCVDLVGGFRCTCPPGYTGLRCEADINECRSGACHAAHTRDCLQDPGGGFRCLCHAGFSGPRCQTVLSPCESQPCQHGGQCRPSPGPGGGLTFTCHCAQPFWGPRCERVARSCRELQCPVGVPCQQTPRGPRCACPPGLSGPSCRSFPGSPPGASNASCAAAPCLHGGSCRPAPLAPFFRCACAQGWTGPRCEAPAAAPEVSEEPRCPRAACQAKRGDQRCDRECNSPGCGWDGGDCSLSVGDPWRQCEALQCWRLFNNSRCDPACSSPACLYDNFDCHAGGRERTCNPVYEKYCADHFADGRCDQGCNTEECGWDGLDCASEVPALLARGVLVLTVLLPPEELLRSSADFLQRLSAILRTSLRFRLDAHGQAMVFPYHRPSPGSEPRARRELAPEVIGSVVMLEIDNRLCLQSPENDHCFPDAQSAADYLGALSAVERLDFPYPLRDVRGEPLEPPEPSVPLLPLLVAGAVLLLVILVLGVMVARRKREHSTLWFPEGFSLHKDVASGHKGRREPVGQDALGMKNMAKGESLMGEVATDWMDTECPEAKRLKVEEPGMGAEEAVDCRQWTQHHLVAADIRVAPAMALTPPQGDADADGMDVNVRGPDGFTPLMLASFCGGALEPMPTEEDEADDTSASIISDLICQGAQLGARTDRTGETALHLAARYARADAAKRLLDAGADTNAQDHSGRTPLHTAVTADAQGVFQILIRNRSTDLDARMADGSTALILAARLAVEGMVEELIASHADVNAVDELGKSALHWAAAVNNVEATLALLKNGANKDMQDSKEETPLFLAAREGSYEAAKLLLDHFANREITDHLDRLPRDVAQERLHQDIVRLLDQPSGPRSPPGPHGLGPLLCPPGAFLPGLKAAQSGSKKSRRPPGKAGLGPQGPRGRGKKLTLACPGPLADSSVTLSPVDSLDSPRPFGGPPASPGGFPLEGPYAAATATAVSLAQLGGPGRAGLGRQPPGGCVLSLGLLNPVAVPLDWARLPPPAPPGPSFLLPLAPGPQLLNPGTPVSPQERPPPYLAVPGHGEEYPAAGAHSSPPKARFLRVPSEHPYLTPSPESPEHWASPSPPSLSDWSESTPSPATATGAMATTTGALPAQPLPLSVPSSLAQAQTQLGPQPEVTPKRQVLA

[10] = probe aEGFR binding to arrayed compounds – biochemical, biotinylated probe, 635/667 nm fluorescence, primary screen (AID 1097); conditions: small-molecule microarray, higher = more signal;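 also: probe is a biotinylated anti-EGFR antibody binding compounds printed on slides; score combines fluorescence near 667 nm and signal to noise of each spot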
[11] = system: Plasmodium falciparum Sir2 (PF13_0152, Sir2A); test: Plasmodium falciparum Sir2A binding compounds – biochemical, small-molecule microarray, 635 nm fluorescence, primary screen (AID 1098); conditions: fluorescence 635 nm, higher = more signal;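 also: score merges spot fluorescence intensity with its signal-to-noise ratio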
[12] = probe aDKK1 binding to arrayed compounds – biochemical, biotinylated probe, 635/667 nm fluorescence, primary screen (AID 1099); conditions: small-molecule microarray, higher = more signal;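 also: score merges 667nm spot fluorescence with signal to noise across triplicate slides; reference of the scale not given here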
[13] = probe aCHRDL2 binding to arrayed compounds – biochemical, biotinylated probe, 635/667 nm fluorescence, primary screen (AID 1100); conditions: small-molecule microarray, higher = more signal
[14] = change in splice reporter luminescence, either direction, cell-based, HEK293, spliceosome inhibition project, primary screen (AID 1101); conditions: HEK293 splicing luciferase reporter, 24 h, higher = more signal, called active from +8 up or from −8 down;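 also: HEK293 cells carrying a splicing-competent luciferase reporter gene; test concentration not given here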
[15] = target: Fibroblast growth factor 10 (Homo sapiens) (UniProt O15520); test: compounds binding fibroblast growth factor 10 – biochemical, small-molecule microarray, 635 nm fluorescence, primary screen (AID 1102); conditions: FGF10 binding, fluorescence 635 nm, higher = more signal
Sequence of Fibroblast growth factor 10 (Homo sapiens) (O15520 whole entry, looked up): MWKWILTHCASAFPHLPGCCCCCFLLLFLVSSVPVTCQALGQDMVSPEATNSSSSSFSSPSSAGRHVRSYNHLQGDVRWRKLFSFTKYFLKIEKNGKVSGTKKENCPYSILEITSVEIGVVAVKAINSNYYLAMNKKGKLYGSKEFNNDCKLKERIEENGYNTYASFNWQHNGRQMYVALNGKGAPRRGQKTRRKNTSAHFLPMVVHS

[16] = system: glycogen synthase kinase-3 (GSK3A per assay name; protocol says GSK3B); test: compounds binding glycogen synthase kinase-3 – biochemical, small-molecule microarray, 635 nm fluorescence, GSK3A, primary screen (AID 1103); conditions: fluorescence 635 nm, higher = more signal; also: the record names both GSK3A and GSK3B
[17] = target: Epidermal growth factor receptor (Homo sapiens) (UniProt P00533); test: compounds binding epidermal growth factor receptor – biochemical, small-molecule microarray, 635 nm fluorescence, primary screen (AID 1104); conditions: EGFR binding, higher = more signal;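 also: score merges 667 nm emission intensity with spot signal to noise over triplicate slides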
Sequence of Epidermal growth factor receptor (Homo sapiens) (P00533 whole entry, looked up): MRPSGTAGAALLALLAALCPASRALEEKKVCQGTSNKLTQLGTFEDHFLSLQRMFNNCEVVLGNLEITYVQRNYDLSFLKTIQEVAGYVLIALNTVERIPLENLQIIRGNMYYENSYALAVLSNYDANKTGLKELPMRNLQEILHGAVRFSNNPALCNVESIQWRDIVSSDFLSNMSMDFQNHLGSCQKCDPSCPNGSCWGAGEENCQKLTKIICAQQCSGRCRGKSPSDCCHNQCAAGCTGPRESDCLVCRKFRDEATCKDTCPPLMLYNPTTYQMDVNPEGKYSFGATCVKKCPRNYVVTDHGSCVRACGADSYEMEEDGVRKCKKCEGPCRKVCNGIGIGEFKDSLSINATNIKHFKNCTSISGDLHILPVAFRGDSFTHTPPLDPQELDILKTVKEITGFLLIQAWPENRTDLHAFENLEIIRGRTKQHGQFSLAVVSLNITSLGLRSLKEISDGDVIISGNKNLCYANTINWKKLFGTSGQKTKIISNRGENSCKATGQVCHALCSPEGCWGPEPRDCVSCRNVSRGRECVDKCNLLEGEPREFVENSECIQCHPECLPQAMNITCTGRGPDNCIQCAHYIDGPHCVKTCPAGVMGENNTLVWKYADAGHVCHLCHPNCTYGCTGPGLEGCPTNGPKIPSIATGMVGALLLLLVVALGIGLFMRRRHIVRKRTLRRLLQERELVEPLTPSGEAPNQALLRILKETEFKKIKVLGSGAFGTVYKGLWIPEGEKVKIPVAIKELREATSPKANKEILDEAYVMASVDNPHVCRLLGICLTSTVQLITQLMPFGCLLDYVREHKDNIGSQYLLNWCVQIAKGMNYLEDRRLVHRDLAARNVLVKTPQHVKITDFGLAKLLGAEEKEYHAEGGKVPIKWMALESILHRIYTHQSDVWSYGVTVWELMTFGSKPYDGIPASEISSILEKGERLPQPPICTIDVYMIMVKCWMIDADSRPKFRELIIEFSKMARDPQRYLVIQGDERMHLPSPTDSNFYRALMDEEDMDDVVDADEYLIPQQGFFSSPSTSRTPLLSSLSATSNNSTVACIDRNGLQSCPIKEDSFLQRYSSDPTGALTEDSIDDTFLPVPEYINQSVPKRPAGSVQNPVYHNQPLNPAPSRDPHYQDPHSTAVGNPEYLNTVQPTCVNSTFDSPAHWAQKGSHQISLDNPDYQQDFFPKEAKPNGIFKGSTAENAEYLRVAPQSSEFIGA

[18] = target: Follistatin-related protein 3 (Homo sapiens) (UniProt O95633); test: compounds binding follistatin-related protein 3 – biochemical, small-molecule microarray, 635 nm fluorescence, primary screen (AID 1105); conditions: FSTL3 binding, higher = more signal;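 also: score merges emission near 667 nm and signal to noise per printed spot across three slides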
Sequence of Follistatin-related protein 3 (Homo sapiens) (O95633 whole entry, looked up): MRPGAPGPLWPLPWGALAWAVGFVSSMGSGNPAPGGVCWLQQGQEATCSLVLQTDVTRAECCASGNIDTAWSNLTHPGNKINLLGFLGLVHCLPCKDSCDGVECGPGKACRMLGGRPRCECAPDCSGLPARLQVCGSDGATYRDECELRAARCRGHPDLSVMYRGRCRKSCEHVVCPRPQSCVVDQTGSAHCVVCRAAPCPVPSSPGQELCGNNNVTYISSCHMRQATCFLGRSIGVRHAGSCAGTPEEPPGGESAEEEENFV

[19] = target: Dickkopf-related protein 1 (Homo sapiens) (UniProt O94907); test: small molecules binding DKK1 protein – biochemical, small-molecule microarray, 635 nm fluorescence scan, primary screen (AID 1106); conditions: higher = more signal;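 also: score merges emission near 667 nm with signal to noise over three replicate slides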
Sequence of Dickkopf-related protein 1 (Homo sapiens) (O94907 whole entry, looked up): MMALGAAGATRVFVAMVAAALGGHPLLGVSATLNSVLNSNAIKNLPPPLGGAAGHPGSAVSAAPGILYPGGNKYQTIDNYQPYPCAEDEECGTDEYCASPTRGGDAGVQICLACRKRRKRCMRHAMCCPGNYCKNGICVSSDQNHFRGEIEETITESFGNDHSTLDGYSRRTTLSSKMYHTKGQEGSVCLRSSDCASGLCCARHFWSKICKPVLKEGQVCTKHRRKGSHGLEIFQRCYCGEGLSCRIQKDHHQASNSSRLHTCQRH

[20] = system: Inhibin beta A chain (activin A); test: small molecules binding activin A – biochemical, small-molecule microarray, 635 nm fluorescence scan, primary screen (AID 1107); conditions: INHBA, higher = more signal;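 also: mouse activin A protein probed at 4.33 µg/mL on printed slides; score merges bound-protein fluorescence near 667 nm with spot signal-to-noise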

| SMILES | composite z-score [1] | z-score [2] | z-score [3] | z-score [4] | composite z-score [5] | z-score [6] | composite z-score [7] | composite z-score [8] | composite z-score [9] | composite z-score [10] | composite z-score [11] | composite z-score [12] | composite z-score [13] | z-score [14] | composite z-score [15] | composite z-score [16] | composite z-score [17] | composite z-score [18] | composite z-score [19] | composite z-score [20] |
| --- | --- | --- | --- | --- | --- | --- | --- | --- | --- | --- | --- | --- | --- | --- | --- | --- | --- | --- | --- | --- |
| [N-]=[N+]=Nc1ccccc1[C@H]1OC(c2ccc(OCCCO)cc2)=N[C@@]1(Cc1ccccc1)C(=O)NCCN1CCOCC1 | 1.57 | 0.0597 (inactive) | -1.75 (inactive) | 1.72 (inactive) | 3.23 | 1.06 (inactive) | 0.363 | 1.36 | 1.05 | 0.688 | 1.59 | 1.34 | 1.29 | -1.01 (inactive) | 1.3 | 1.28 | 0.81 | 1.37 | 0.196 | 1.13 |
| C[C@@H]1NC(=O)[C@@H](Cc2ccccc2)NC(=O)[C@@]23C(=O)N[C@@H](Cc4ccccc4)C2[C@H](C)[C@@]2(C)O[C@H]2C3/C=C/C/C=C\CNC1=O (stereo not given in full) | -1.06 | 0.378 (inactive) | 0.573 (inactive) | 0.783 (inactive) | 2.84 | -1.02 (inactive) | -0.218 | 0.972 | 0.354 | -0.168 | 1.02 | -0.259 | -0.17 | 0.138 (inactive) | -0.2 | -0.769 | -0.318 | 0.119 | 0.0252 | 1.16 |
| CC1=C2[C@@H](CCc3ccccc3)OB(O)C[C@@H]2[C@@H]2C(=O)N(C)C(=O)[C@@H]2C1 | 0.618 | -0.229 (inactive) | -1.2 (inactive) | -1.24 (inactive) | 0.299 | -0.253 (inactive) | -0.197 | 0.446 | 0.279 | -0.0238 | -0.186 | -0.232 | -0.223 | 0.305 (inactive) | 0.985 | 0.443 | 0.135 | 0.451 | 0.521 | 0.273 |
| CCCNC(=O)[C@@]1(Sc2ccc(C)cc2)CC(=O)N(C2Cc3ccccc3C2)[C@@H]1c1ccc(CO)cc1I | 0.918 | -0.452 (inactive) | -1.32 (inactive) | 1.21 (inactive) | 1.28 | 0.761 (inactive) | -0.0321 | -0.287 | -0.0184 | -0.126 | 0.401 | 0.551 | 0.7 | -0.272 (inactive) | -0.189 | -0.0794 | -0.172 | -0.268 | -0.236 | 1.04 |
| O=C(NCCN1CCOCC1)[C@@H]1c2ccccc2C(=O)N(Cc2ccccc2Cl)[C@H]1c1ccc(CO)cc1 | -0.7 | 0.506 (inactive) | 0.545 (inactive) | -0.214 (inactive) | -0.201 | 0.561 (inactive) | -0.547 | -1.31 | -1.4 | -0.362 | -0.855 | -0.633 | -0.803 | -0.284 (inactive) | -1.16 | -0.52 | -0.494 | 0.0801 | -0.569 | 0.823 |
| COCCCNC(=O)[C@@]1(CCC(=O)OC(C)(C)C)N=C(c2ccc(OCCCO)cc2)O[C@H]1c1ccccc1N=[N+]=[N-] | 1.27 | -0.197 (inactive) | 0.362 (inactive) | -0.875 (inactive) | 3.13 | 1.21 (inactive) | 0.644 | -0.0445 | 0.377 | 0.458 | 1.46 | 1.36 | 1.32 | -0.912 (inactive) | 1.23 | 1.31 | -0.182 | 0.209 | 0.795 | 0.739 |
| COC(=O)[C@@]1(Cc2ccccc2)[C@H]2c3cc(C(=O)N(C)C)n(Cc4ccc(C)o4)c3C[C@H]2CN1C(=O)c1ccccc1 | 0.163 | 1.07 (inactive) | 0.65 (inactive) | 0.982 (inactive) | 2.93 | -1.64 (inactive) | 0.746 | -0.471 | 1.13 | 0.667 | 0.527 | 2.33 | 1.57 | -2.02 (inactive) | 0.93 | 0.502 | 0.857 | 0.897 | -1.11 | 1.44 |
| CC1CC/C=C\[C@H]2OC34C=CCN(c5ccc6ccccc6c5)C(=O)[C@H]3N(CCCO)C(=O)[C@@H]4C2C(=O)O1 (stereo not given in full) | -0.131 | 0.116 (inactive) | 0.398 (inactive) | 0.799 (inactive) | -0.546 | -0.696 (inactive) | -0.136 | -1.32 | -0.562 | -0.193 | 0.0565 | -0.179 | 1.07 | 0.738 (inactive) | -1.32 | -0.592 | -1.2 | -0.912 | -2.16 | -0.223 |
| CC(C)[Si](C#C[Si](C(C)C)(C(C)C)C(C)C)(O[C@H](c1ccccc1)c1cn(Cc2ccccc2)nn1)C(C)C | 1.26 | 0.242 (inactive) | 0.641 (inactive) | 0.0108 (inactive) | 0.754 | 0.769 (inactive) | -0.028 | 0.751 | 0.361 | 0.0129 | 0.144 | -0.138 | -0.465 | 0.501 (inactive) | 0.279 | 0.654 | 0.392 | 0.628 | 0.405 | 0.218 |
